# Results from PubChem BioAssay (NCI).
# About 79,000 compounds went through this panel and 15% of them were active in at least one assay; those are over-represented in the sample as a whole. Values without a mark were called inactive. Calls of active or inactive are those of the source. Rule as the data show it: active = growth inhibition above about 70%; inactive = the rest.
# Legend:
# [1] = NCI Yeast Anticancer Drug Screen. Data for the rad52 strain (AID 147);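 also: 0% = growth of vehicle-treated control cultures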; conditions: S. cerevisiae rad52 mutant growth inhibition, hits give high values
# Method in brief: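 Read-out: growth inhibition versus vehicle-treated controls. Cells were a DNA repair-deficient yeast strain treated with compounds.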
# [2] = NCI Yeast Anticancer Drug Screen. Data for the wt1 strain (AID 149);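 also: 0% = growth of vehicle-treated wt1 cultures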; conditions: S. cerevisiae wt1 strain (SPY 50644) growth inhibition, hits give high values
# Method in brief: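 Readout: yeast growth inhibition, normalised to vehicle controls, in the wt1 strain exposed to test compounds.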
# [3] = NCI Yeast Anticancer Drug Screen. Data for the rad50EPP+ strain (AID 151);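 also: 0% = growth of vehicle-treated control cultures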; conditions: S. cerevisiae rad50 mutant strain, hits give high values
# Method in brief: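 Growth inhibition read against vehicle controls in rad50EPP+ yeast, a strain altered in DNA damage repair, after compound exposure.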
# [4] = NCI Yeast Anticancer Drug Screen. Data for the mgt1 strain (AID 153); conditions: S. cerevisiae mgt1 mutant growth inhibition, hits give high values
# Method in brief: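 mgt1 yeast grown with test compound; read-out is growth inhibition versus vehicle-treated cultures.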
# [5] = NCI Yeast Anticancer Drug Screen. Data for the rad50 strain (AID 155);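 also: 0% = growth of vehicle-only cultures of the same strain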; conditions: S. cerevisiae rad50 strain growth inhibition, hits give high values
# Method in brief: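 Compounds were tested on a yeast strain with an engineered DNA damage repair alteration; the reported value is growth inhibition normalised to vehicle treatment.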
# [6] = NCI Yeast Anticancer Drug Screen. Data for the mec2-1 strain (AID 157); conditions: S. cerevisiae mec2-1 strain, hits give high values
# Method in brief: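 Yeast mec2-1 mutant treated with compound. Readout: growth inhibition vs vehicle controls.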
# [7] = NCI Yeast Anticancer Drug Screen. Data for the rad14 strain (AID 159);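 also: 0% = growth of vehicle-treated control cultures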; conditions: S. cerevisiae rad14 strain growth inhibition, hits give high values
# Method in brief: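 Compound-treated yeast with a defined DNA-repair lesion; growth inhibition normalised to vehicle-treated cultures.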
# [8] = NCI Yeast Anticancer Drug Screen. Data for the sgs1 mgt1 strain (AID 161);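 also: 0% = growth of cultures given vehicle only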; conditions: S. cerevisiae sgs1 mgt1 strain, hits give high values
# Method in brief: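 Genetically altered yeast, compound exposure, growth inhibition relative to vehicle.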
# [9] = NCI Yeast Anticancer Drug Screen. Data for the CLN2oe strain (AID 163);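 also: 0% = growth of vehicle-only control cultures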; conditions: S. cerevisiae CLN2oe strain, hits give high values
# Method in brief: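 Read-out: yeast growth inhibition, expressed relative to vehicle-only controls. The strain bears an engineered cell-cycle alteration.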
# [10] = NCI Yeast Anticancer Drug Screen. Data for the cln2 rad14 strain (AID 165);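 also: 0% = growth equal to vehicle treated cultures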; conditions: S. cerevisiae cln2 rad14 strain, hits give high values
# Method in brief: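 cln2 rad14 yeast strain; compound exposure; growth inhibition read vs vehicle controls.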
# [11] = NCI Yeast Anticancer Drug Screen. Data for the bub3 strain (AID 167); conditions: S. cerevisiae bub3 mutant strain, hits give high values
# Method in brief: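 Growth of a checkpoint-deficient yeast mutant is measured after compound exposure. Values represent inhibition relative to vehicle.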
# [12] = NCI Yeast Anticancer Drug Screen. Data for the wt2 strain (AID 169);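 also: 0% = growth of vehicle-treated yeast cultures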; conditions: S. cerevisiae wt2 strain growth inhibition, hits give high values
# Method in brief: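 Read-out: growth inhibition versus vehicle-treated control cultures after compound exposure of the yeast strain.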
# [13] = NCI Yeast Anticancer Drug Screen. Data for the mlh1 strain (AID 171);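 also: 0% = growth of vehicle-treated control cultures of the same strain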; conditions: S. cerevisiae mlh1 strain growth inhibition, hits give high values
# Method in brief: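 Read-out: growth inhibition versus vehicle controls. Strain: engineered yeast with a defined DNA repair or cell cycle defect, compound-treated.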
# [14] = NCI Yeast Anticancer Drug Screen. Data for the sgs1 strain (AID 173);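 also: 0% = growth of vehicle-only control cultures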; conditions: S. cerevisiae sgs1 mutant, hits give high values
# Method in brief: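 Read-out: yeast growth inhibition relative to vehicle controls, following compound exposure of a strain with a defined DNA repair/cell cycle alteration.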
# [15] = NCI Yeast Anticancer Drug Screen. Data for the mlh1 rad18 strain (AID 175); conditions: S. cerevisiae mlh1 rad18 strain growth inhibition, hits give high values
# Method in brief: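 Yeast w/ defined DNA-repair lesions; compound exposure; growth vs vehicle controls → % inhibition.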
# [16] = NCI Yeast Anticancer Drug Screen. Data for the rad18 strain (AID 177); conditions: S. cerevisiae rad18 mutant growth inhibition, hits give high values
# Method in brief: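 Readout: growth inhibition vs vehicle controls. Cells: genetically altered yeast strain, DNA repair defect.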
# [17] = at 5.0 µM (retest, dose inferred, filed as 0.5)
# [18] = at 50.0 µM (retest, dose inferred, filed as 5.0)
smiles,measurement,setting,value
O=C(CCSC1=NCCCN1)c1ccc(F)cc1,growth inhibition,[1]; at 1.2 µM,-38%
same,growth inhibition,[1]; at 3.7 µM,-55%
same,growth inhibition,[1]; at 11.0 µM,-53%
same,growth inhibition,[1]; at 33.0 µM,58%
same,growth inhibition,[1]; at 100.0 µM,99% (active)
same,growth inhibition,[2]; at 1.2 µM,-43%
same,growth inhibition,[2]; at 3.7 µM,-61%
same,growth inhibition,[2]; at 11.0 µM,-101%
same,growth inhibition,[2]; at 33.0 µM,15%
same,growth inhibition,[2]; at 100.0 µM,98% (active)
same,growth inhibition,[3]; at 1.2 µM,-75%
same,growth inhibition,[3]; at 3.7 µM,-100%
same,growth inhibition,[3]; at 11.0 µM,-54%
same,growth inhibition,[3]; at 33.0 µM,37%
same,growth inhibition,[3]; at 100.0 µM,98% (active)
same,growth inhibition,[4]; at 1.2 µM,-59%
same,growth inhibition,[4]; at 3.7 µM,-59%
same,growth inhibition,[4]; at 11.0 µM,-52%
same,growth inhibition,[4]; at 33.0 µM,-3%
same,growth inhibition,[4]; at 100.0 µM,99% (active)
same,growth inhibition,[5]; at 1.2 µM,-21%
same,growth inhibition,[5]; at 3.7 µM,-40%
same,growth inhibition,[5]; [17],24%
same,growth inhibition,[5]; at 11.0 µM,-34%
same,growth inhibition,[5]; at 33.0 µM,-34%
same,growth inhibition,[5]; [18],69%
same,growth inhibition,[5]; at 50.0 µM,4.9%
same,growth inhibition,[5]; at 100.0 µM,96% (active)
same,growth inhibition,[6]; at 1.2 µM,-15%
same,growth inhibition,[6]; at 3.7 µM,3%
same,growth inhibition,[6]; [17],17%
same,growth inhibition,[6]; at 11.0 µM,-52%
same,growth inhibition,[6]; at 33.0 µM,55%
same,growth inhibition,[6]; [18],75% (active)
same,growth inhibition,[6]; at 50.0 µM,94.3% (active)
same,growth inhibition,[6]; at 100.0 µM,100% (active)
same,growth inhibition,[7]; at 1.2 µM,-19%
same,growth inhibition,[7]; at 3.7 µM,-50%
same,growth inhibition,[7]; at 11.0 µM,-54%
same,growth inhibition,[7]; at 33.0 µM,23%
same,growth inhibition,[7]; at 100.0 µM,99% (active)
same,growth inhibition,[8]; [17],6%
same,growth inhibition,[8]; [18],93% (active)
same,growth inhibition,[8]; at 50.0 µM,91% (active)
same,growth inhibition,[9]; at 1.2 µM,-6%
same,growth inhibition,[9]; at 3.7 µM,-7%
same,growth inhibition,[9]; at 11.0 µM,-24%
same,growth inhibition,[9]; at 33.0 µM,14%
same,growth inhibition,[9]; at 100.0 µM,98% (active)
same,growth inhibition,[10]; [17],-3%
same,growth inhibition,[10]; [18],13%
same,growth inhibition,[10]; at 50.0 µM,25.6%
same,growth inhibition,[11]; at 1.2 µM,-22%
same,growth inhibition,[11]; at 3.7 µM,-17%
same,growth inhibition,[11]; [17],12%
same,growth inhibition,[11]; at 11.0 µM,-23%
same,growth inhibition,[11]; at 33.0 µM,-26%
same,growth inhibition,[11]; [18],79% (active)
same,growth inhibition,[11]; at 50.0 µM,91.2% (active)
same,growth inhibition,[11]; at 100.0 µM,68%
same,growth inhibition,[12]; at 1.2 µM,-12%
same,growth inhibition,[12]; at 3.7 µM,-13%
same,growth inhibition,[12]; at 11.0 µM,-5%
same,growth inhibition,[12]; at 33.0 µM,34%
same,growth inhibition,[12]; at 100.0 µM,99% (active)
same,growth inhibition,[13]; at 1.2 µM,-32%
same,growth inhibition,[13]; at 3.7 µM,-73%
same,growth inhibition,[13]; at 11.0 µM,-23%
same,growth inhibition,[13]; at 33.0 µM,-13%
same,growth inhibition,[13]; at 100.0 µM,98% (active)
same,growth inhibition,[14]; at 1.2 µM,-41%
same,growth inhibition,[14]; at 3.7 µM,-52%
same,growth inhibition,[14]; at 11.0 µM,-58%
same,growth inhibition,[14]; at 33.0 µM,-29%
same,growth inhibition,[14]; at 100.0 µM,99% (active)
same,growth inhibition,[15]; [17],24%
same,growth inhibition,[15]; [18],48%
same,growth inhibition,[15]; at 50.0 µM,14.9%
same,growth inhibition,[16]; at 1.2 µM,-13%
same,growth inhibition,[16]; at 3.7 µM,-23%
same,growth inhibition,[16]; at 11.0 µM,-22%
same,growth inhibition,[16]; at 33.0 µM,21%
same,growth inhibition,[16]; at 100.0 µM,96% (active)
CCCCCCCSCC1C(=O)C23C(O)C1CCC2C12COC3(O)C(O)C1C(C)(C)CCC2O (stereo unspecified),growth inhibition,[1]; at 1.2 µM,13%
same,growth inhibition,[1]; at 3.7 µM,14%
same,growth inhibition,[1]; at 11.0 µM,71% (active)
same,growth inhibition,[1]; at 33.0 µM,94% (active)
same,growth inhibition,[1]; at 100.0 µM,85% (active)
same,growth inhibition,[2]; at 1.2 µM,16%
same,growth inhibition,[2]; at 3.7 µM,5%
same,growth inhibition,[2]; at 11.0 µM,82% (active)
same,growth inhibition,[2]; at 33.0 µM,95% (active)
same,growth inhibition,[2]; at 100.0 µM,90% (active)
same,growth inhibition,[3]; at 1.2 µM,26%
same,growth inhibition,[3]; at 3.7 µM,27%
same,growth inhibition,[3]; at 11.0 µM,32%
same,growth inhibition,[3]; at 33.0 µM,28%
same,growth inhibition,[3]; at 100.0 µM,6%
same,growth inhibition,[4]; at 1.2 µM,20%
same,growth inhibition,[4]; at 3.7 µM,20%
same,growth inhibition,[4]; at 11.0 µM,88% (active)
same,growth inhibition,[4]; at 33.0 µM,96% (active)
same,growth inhibition,[4]; at 100.0 µM,89% (active)
same,growth inhibition,[5]; at 1.2 µM,13%
same,growth inhibition,[5]; at 3.7 µM,16%
same,growth inhibition,[5]; [17],-12%
same,growth inhibition,[5]; at 11.0 µM,66%
same,growth inhibition,[5]; at 33.0 µM,93% (active)
same,growth inhibition,[5]; [18],74% (active)
same,growth inhibition,[5]; at 50.0 µM,87.5% (active)
same,growth inhibition,[5]; at 100.0 µM,81% (active)
same,growth inhibition,[6]; at 1.2 µM,23%
same,growth inhibition,[6]; at 3.7 µM,15%
same,growth inhibition,[6]; [17],2%
same,growth inhibition,[6]; at 11.0 µM,67%
same,growth inhibition,[6]; at 33.0 µM,94% (active)
same,growth inhibition,[6]; [18],97% (active)
same,growth inhibition,[6]; at 50.0 µM,88.2% (active)
same,growth inhibition,[6]; at 100.0 µM,87% (active)
same,growth inhibition,[7]; at 1.2 µM,-9%
same,growth inhibition,[7]; at 3.7 µM,5%
same,growth inhibition,[7]; at 11.0 µM,84% (active)
same,growth inhibition,[7]; at 33.0 µM,95% (active)
same,growth inhibition,[7]; at 100.0 µM,91% (active)
same,growth inhibition,[8]; [17],28%
same,growth inhibition,[8]; [18],95% (active)
same,growth inhibition,[8]; at 50.0 µM,87.8% (active)
same,growth inhibition,[9]; at 1.2 µM,19%
same,growth inhibition,[9]; at 3.7 µM,6%
same,growth inhibition,[9]; at 11.0 µM,89% (active)
same,growth inhibition,[9]; at 33.0 µM,97% (active)
same,growth inhibition,[9]; at 100.0 µM,91% (active)
same,growth inhibition,[10]; [17],54%
same,growth inhibition,[10]; [18],97% (active)
same,growth inhibition,[10]; at 50.0 µM,85.8% (active)
same,growth inhibition,[11]; at 1.2 µM,4%
same,growth inhibition,[11]; at 3.7 µM,9%
same,growth inhibition,[11]; [17],65%
same,growth inhibition,[11]; at 11.0 µM,78% (active)
same,growth inhibition,[11]; at 33.0 µM,94% (active)
same,growth inhibition,[11]; [18],97% (active)
same,growth inhibition,[11]; at 50.0 µM,86.2% (active)
same,growth inhibition,[11]; at 100.0 µM,90% (active)
same,growth inhibition,[12]; at 1.2 µM,14%
same,growth inhibition,[12]; at 3.7 µM,0%
same,growth inhibition,[12]; at 11.0 µM,67%
same,growth inhibition,[12]; at 33.0 µM,95% (active)
same,growth inhibition,[12]; at 100.0 µM,93% (active)
same,growth inhibition,[13]; at 1.2 µM,-1%
same,growth inhibition,[13]; at 3.7 µM,23%
same,growth inhibition,[13]; at 11.0 µM,93% (active)
same,growth inhibition,[13]; at 33.0 µM,95% (active)
same,growth inhibition,[13]; at 100.0 µM,91% (active)
same,growth inhibition,[14]; at 1.2 µM,26%
same,growth inhibition,[14]; at 3.7 µM,19%
same,growth inhibition,[14]; at 11.0 µM,89% (active)
same,growth inhibition,[14]; at 33.0 µM,95% (active)
same,growth inhibition,[14]; at 100.0 µM,84% (active)
same,growth inhibition,[15]; [17],50%
same,growth inhibition,[15]; [18],94% (active)
same,growth inhibition,[15]; at 50.0 µM,88.8% (active)
same,growth inhibition,[16]; at 1.2 µM,-1%
same,growth inhibition,[16]; at 3.7 µM,2%
same,growth inhibition,[16]; at 11.0 µM,89% (active)
same,growth inhibition,[16]; at 33.0 µM,94% (active)
same,growth inhibition,[16]; at 100.0 µM,87% (active)
